Laboratory results from PubChem BioAssay (Tox21).
Records with an inconclusive call do not appear. A call without a number means that no potency is given here. Some compounds were tested as several samples or in several runs, with calls that do not always agree. Active and inactive are the calls of the source. Unless noted, calls follow the shape of the dose curve; as a rule, active = well fitted curve in the direction sought with a large enough effect in the repeat runs; inconclusive = weak or mixed curves; inactive = no such curve, though single readings can be large; an effect the other way counts as inactive or inconclusive.

What was measured:
[1] = biological target: Retinoic acid receptor RXR-alpha (Homo sapiens) (UniProt P19793); assay: qHTS assay to identify small molecule agonists of the RXR signaling pathway (AID 1159527; calls by dose curve; also: nearly all actives have a fitted effect of over 35% in size)
Outline: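 qHTS of the Tox21 10K library in GeneBLAzer RXR-alpha HEK 293T cells carrying a beta-lactamase reporter […]; 16 hr treatment, 9-cis retinoic acid as agonist control, FRET read-out.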

[2] = qHTS assay to identify small molecule agonists of the RXR signaling pathway - cell viability counter screen (AID 1159529); also: series mostly up to about 77 µM; nearly all actives have a fitted effect of over 50% in size
Outline: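 Cell viability is measured by CellTiter-Glo luminescence, 30 min at room temperature, in wells already read for beta-lactamase. Engineered HEK 293T cells (RXR-alpha-UAS-bla) are dosed 16 hr at 37 C. Tetraoctyl ammonium bromide serves as positive control.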

[3] = qHTS assay to identify small molecule antagonists of the retinoid acid receptor (RAR) signaling pathway - cell viability counter screen (AID 1159551); also: nearly all actives have a fitted effect of over 35% in size
Outline: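 Luminescent ATP quantitation (CellTiter-Glo) gave cell viability in C3RL4 cells exposed to test chemicals for 6 h at 37 C alongside 1 uM final retinol.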

[4] = qHTS assay to identify small molecule antagonists of the retinoic acid receptor (RAR) signaling pathway (AID 1159552; also: nearly all actives have a fitted effect of over 50% in size)
Outline: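 Quantitative HTS in C3RL4 RARE-luciferase reporter cells. Compounds were added with 1 uM (final) retinol; luminescence was read after 6 hr.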

[5] = qHTS assay to identify small molecule agonists of the retinoic acid receptor (RAR) signaling pathway (AID 1159553)
Outline: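 Luminescence from a RARE-driven luciferase reporter in C3RL4 cells served as the read-out, measured after 30 min with detection reagent at room temperature. Compounds in DMSO were applied for 6 hr at 37 C following overnight seeding.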

[6] = qHTS assay to identify small molecule antagonists of the estrogen related receptor (ERR) signaling pathway from Tox21 library - cell viability counter screen (AID 1224834); also: nearly all actives have a fitted effect of over 30% in size
Outline: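 Fluorescence from CellTiter-Fluor gives the viability read-out, taken 30 min after reagent addition. Before that, ERR cells seeded 6 h earlier were incubated with compounds for 17.5 h at 37 C.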

[7] = biological target: Luciferin 4-monooxygenase (Photinus pyralis) (UniProt P08659); assay: qHTS assay to identify small molecule inhibitors of firefly luciferase (AID 1224835); also: series mostly up to about 120 µM; nearly all actives have a fitted effect of over 25% in size
Outline: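 Inhibition of purified Photinus luciferase is measured by luminescence. Substrate levels (D-luciferin, ATP) sit at their KM values. Each compound is tested in a concentration series.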

[8] = qHTS assay to identify small molecule agonists of the constitutive androstane receptor (CAR) signaling pathway - cell viability counter screen (AID 1224836); also: series mostly up to about 92 µM; nearly all actives have a fitted effect of over 45% in size
Outline: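 Counter screen multiplexed with the CAR reporter readout: HepG2 cells co-transfected with hCAR and the CYP2B6-2.2kb construct receive a 15-concentration compound series and 0.75 uM PK11195 (final), then CellTiter-Fluor fluorescence is read after 23 h.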

[9] = qHTS assay to identify small molecule antagonists of the constitutive androstane receptor (CAR) signaling pathway - cell viability counter screen (AID 1224837); also: series mostly up to about 92 µM; nearly all actives have a fitted effect of over 45% in size
Outline: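 HepG2-CYP2B6-hCAR cells, 2500/well, 4 hr pre-incubation; compound titration, 15 conc.; CITCO 50 nM final; 23 hr, 37 C/5% CO2; CellTiter-Fluor, fluorescence intensity.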

[10] = biological target: Nuclear receptor subfamily 1 group I member 3 (Homo sapiens) (UniProt Q14994); assay: qHTS assay to identify small molecule antagonists of the constitutive androstane receptor (CAR) signaling pathway (AID 1224838);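 also: HepG2 cells stably expressing hCAR with CYP2B6 luciferase reporter stimulated by CITCO; nearly all actives have a fitted effect of over 40% in size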
Outline: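 HepG2-CYP2B6-hCAR cells; 4 h pre-incubation; cpd (15 conc) + CITCO 50 nM final; 24 h, 37 C/5% CO2; ONE-Glo, luminescence.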

[11] = biological target: Nuclear receptor subfamily 1 group I member 3 (Homo sapiens) (UniProt Q14994); assay: qHTS assay to identify small molecule agonists of the constitutive androstane receptor (CAR) signaling pathway (AID 1224839); also: series mostly up to about 92 µM; nearly all actives have a fitted effect of over 15% in size
Outline: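 A 15-concentration quantitative screen uses HepG2 cells co-transfected stably with human CAR and CYP2B6-2.2kb reporter. Treatment lasts 24 h with 0.75 uM PK11195 final present; ONE-Glo luminescence is the signal.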

[12] = qHTS assay to identify small molecule antagonists of the estrogen related receptor signaling pathway with the pleiotropic PPARgamma coactivator (PGC) from Tox21 10K library - cell viability counter screen (AID 1224840; active = well fitted cell-killing curve with a large enough effect in the repeat runs, not every such curve was filed as active; also: nearly all actives have a fitted effect of over 40% in size)
Outline: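 PGC/ERR cells, 2,000/well; 6 h pre-incubation 37 C/5% CO2; cpd in DMSO via pin tool; 17.5 h 37 C; CellTiter-Fluor, 30 min; fluorescence.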

[13] = biological target: Thyrotropin receptor (Homo sapiens) (UniProt P16473); assay: qHTS assay to identify small molecule agonists of the thyroid stimulating hormone receptor (TSHR) signaling pathway (AID 1224843; calls by dose curve; also: nearly all actives have a fitted effect of over 45% in size; also: potency is read from the fitted curve at half-maximal effect)
Outline: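 HEK293 cells stably bearing the thyrotropin receptor were plated at 800 cells/well and challenged with compound (30 min, RT). Accumulated cAMP was quantified via cAMP-d2 competing for cryptate-tagged antibody.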

[14] = qHTS assay to identify small molecule agonists of the hypoxia (HIF-1) signaling pathway - cell viability counter screen (AID 1224844; calls by dose curve; also: nearly all actives have a fitted effect of over 50% in size)
Outline: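 ME-180 HRE-bla cells, 2,000/well, 0.5% dialyzed FBS; 5 hr settle, 17 hr compound at 37C/5% CO2; CCF4-AM reporter read first, then CellTiter-Glo luminescence after 30 min RT.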

[15] = qHTS assay to identify small molecule agonists of H2AX (AID 1224845; active = well fitted activation curve with a large enough effect in the signal ratio in the repeat runs, not every such curve was filed as active; the % refers to the signal ratio)
Outline: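 Phospho-H2AX Ser139 measured by HTRF (ex 320 nm; em 665 and 620 nm) after 24 hr antibody incubation. Compounds, 15 concentrations, 0.76% DMSO, were applied to CHO-K1 cells for 3hr at 37C before lysis.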

[16] = qHTS assay to identify small molecule agonists of the hypoxia (HIF-1) signaling pathway (AID 1224846; active = well fitted activation curve with a large enough effect in the signal ratio in the repeat runs, not every such curve was filed as active; the % refers to the signal ratio)
Outline: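 Cell line: CellSensor HRE-bla ME-180; 2,000 cells/well; 0.5% dialyzed FBS; 5 h preincubation; DMSO compound pin transfer; 17 h, 37C, 5% CO2; CCF4-AM added; bla FRET signal scored for activation.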

[17] = qHTS assay to identify small molecule agonists of H2AX - cell viability counter screen (AID 1224847; calls by dose curve; also: top concentration of the series differs between compounds; nearly all actives have a fitted effect of over 30% in size)
Outline: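 We seed wild-type CHO-K1 cells overnight, treat them for 3 hr at 37C with compounds in 15-concentration series, and quantify remaining viability by CellTiter-Glo luminescence.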

[18] = qHTS assay to identify small molecule antagonists of the estrogen related receptor signaling pathway with the pleiotropic PPARgamma coactivator (PGC) from Tox21 10K library (AID 1224841; call rule not given here; also: series mostly up to about 92 µM; actives are mostly falling curves and most rising ones were filed inactive; nearly all actives have a fitted effect of over 50% in size)
Outline: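 PGC/ERR cell line, 2,000 cells/well; 6 h pre-incubation 37 C/5% CO2; compounds (DMSO) pinned in; 18 h, 37 C; One-Glo, 30 min RT; luminescence.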

Luciferin 4-monooxygenase (Photinus pyralis), sequence (P08659 whole entry, looked up): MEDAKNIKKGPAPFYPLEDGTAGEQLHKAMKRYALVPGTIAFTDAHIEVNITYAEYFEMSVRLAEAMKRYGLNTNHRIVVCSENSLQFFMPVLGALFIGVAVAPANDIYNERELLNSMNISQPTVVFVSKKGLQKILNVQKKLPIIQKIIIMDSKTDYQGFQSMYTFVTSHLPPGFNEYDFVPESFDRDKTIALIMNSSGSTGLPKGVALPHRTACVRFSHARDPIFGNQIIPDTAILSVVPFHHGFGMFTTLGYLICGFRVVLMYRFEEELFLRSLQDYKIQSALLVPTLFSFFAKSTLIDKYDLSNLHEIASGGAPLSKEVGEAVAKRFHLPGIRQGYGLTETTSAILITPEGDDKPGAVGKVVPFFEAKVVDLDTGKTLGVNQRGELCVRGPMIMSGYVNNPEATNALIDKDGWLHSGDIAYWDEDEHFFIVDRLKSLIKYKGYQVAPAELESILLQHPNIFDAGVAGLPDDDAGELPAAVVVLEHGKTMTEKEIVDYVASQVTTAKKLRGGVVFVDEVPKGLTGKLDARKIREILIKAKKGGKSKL
Thyrotropin receptor (Homo sapiens), sequence (P16473 whole entry, looked up): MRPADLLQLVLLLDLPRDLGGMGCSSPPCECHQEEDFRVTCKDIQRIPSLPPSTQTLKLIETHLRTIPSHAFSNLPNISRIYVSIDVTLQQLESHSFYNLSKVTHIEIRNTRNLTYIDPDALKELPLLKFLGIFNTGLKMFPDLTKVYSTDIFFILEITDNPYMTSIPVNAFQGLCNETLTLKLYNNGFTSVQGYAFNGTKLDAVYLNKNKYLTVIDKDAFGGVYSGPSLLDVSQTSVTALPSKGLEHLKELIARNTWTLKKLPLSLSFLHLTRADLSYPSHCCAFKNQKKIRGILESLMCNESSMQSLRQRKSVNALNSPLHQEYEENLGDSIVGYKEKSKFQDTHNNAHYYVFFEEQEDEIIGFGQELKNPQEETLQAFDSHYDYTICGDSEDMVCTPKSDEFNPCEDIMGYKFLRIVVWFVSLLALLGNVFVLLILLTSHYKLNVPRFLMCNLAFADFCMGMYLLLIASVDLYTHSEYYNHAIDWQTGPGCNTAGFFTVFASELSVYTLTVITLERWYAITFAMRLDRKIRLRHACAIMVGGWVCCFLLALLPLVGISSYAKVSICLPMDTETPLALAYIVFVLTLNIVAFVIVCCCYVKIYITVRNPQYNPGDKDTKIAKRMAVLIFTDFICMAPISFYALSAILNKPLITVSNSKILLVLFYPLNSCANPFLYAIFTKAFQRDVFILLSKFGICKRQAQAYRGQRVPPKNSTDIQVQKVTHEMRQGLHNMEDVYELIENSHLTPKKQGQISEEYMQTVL
Nuclear receptor subfamily 1 group I member 3 (Homo sapiens), sequence (Q14994 whole entry, looked up): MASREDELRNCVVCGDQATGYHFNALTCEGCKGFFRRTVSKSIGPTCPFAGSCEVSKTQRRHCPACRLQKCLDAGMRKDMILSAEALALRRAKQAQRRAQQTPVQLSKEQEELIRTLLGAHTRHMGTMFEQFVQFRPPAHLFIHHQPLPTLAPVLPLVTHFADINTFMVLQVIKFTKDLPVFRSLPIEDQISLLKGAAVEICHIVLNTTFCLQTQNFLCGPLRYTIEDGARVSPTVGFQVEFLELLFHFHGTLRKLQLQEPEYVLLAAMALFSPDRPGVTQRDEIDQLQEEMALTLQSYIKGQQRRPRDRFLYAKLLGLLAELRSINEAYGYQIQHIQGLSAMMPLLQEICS
Retinoic acid receptor RXR-alpha (Homo sapiens), sequence (P19793 whole entry, looked up): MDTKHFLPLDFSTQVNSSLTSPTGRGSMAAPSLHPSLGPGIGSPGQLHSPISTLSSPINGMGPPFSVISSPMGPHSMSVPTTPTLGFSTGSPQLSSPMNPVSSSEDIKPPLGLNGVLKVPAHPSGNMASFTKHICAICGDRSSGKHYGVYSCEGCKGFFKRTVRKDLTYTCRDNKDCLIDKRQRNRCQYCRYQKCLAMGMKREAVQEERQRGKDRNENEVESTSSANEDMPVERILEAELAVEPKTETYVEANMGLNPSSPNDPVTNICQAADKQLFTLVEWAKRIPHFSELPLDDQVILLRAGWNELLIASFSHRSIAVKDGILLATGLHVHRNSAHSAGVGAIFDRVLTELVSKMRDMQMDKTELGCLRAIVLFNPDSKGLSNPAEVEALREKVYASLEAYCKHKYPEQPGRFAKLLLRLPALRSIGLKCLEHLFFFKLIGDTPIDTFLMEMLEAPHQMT

| SMILES | Potency [1] | Potency [2] | outcome [3] | Potency [4] | Potency [5] | Potency [6] | Potency [7] | Potency [8] | Potency [9] | Potency [10] | Potency [11] | Potency [12] | Potency [13] | Potency [14] | Potency [15] | outcome [16] | Potency [17] | Potency [18] |
| --- | --- | --- | --- | --- | --- | --- | --- | --- | --- | --- | --- | --- | --- | --- | --- | --- | --- | --- |
| CC(=O)Nc1cccc(O)c1 | inactive | inactive | inactive | inactive | inactive | inactive | inactive | inactive | inactive | inactive | inactive | inactive | inactive | inactive | inactive | inactive | inactive |  |
| CCCC(C)=O | inactive | inactive | inactive | inactive | inactive | inactive | inactive | inactive |  | inactive | inactive | inactive |  |  | inactive | inactive | inactive |  |
| O=C(O)CCCC[C@@H]1SC[C@@H]2NC(=O)N[C@@H]21 | inactive | inactive | inactive | inactive | inactive | inactive | inactive | inactive | inactive | inactive |  | inactive | inactive |  | inactive |  | inactive | inactive |
| CCc1cccc(C)c1N | inactive | inactive | inactive | inactive | inactive | inactive | inactive | inactive | inactive |  |  | inactive | inactive |  | inactive | inactive | inactive | inactive |
| O=C(O)c1cc(C(=O)O)cc(S(=O)(=O)O)c1 | inactive | inactive | inactive | inactive | inactive | inactive | inactive | inactive | inactive |  |  | inactive | inactive |  | inactive |  | inactive |  |
| CCCCCC1=CCCC1=O | inactive | inactive | inactive | inactive | inactive | inactive | inactive | inactive |  | inactive | inactive | inactive | inactive | inactive | inactive |  | inactive |  |
| CC1=CCC2CC1C2(C)C (stereo not given) | inactive | inactive | inactive | inactive | inactive | inactive | inactive | inactive | inactive |  |  | inactive | inactive | inactive | inactive | inactive | inactive |  |
| Fc1ccc(Br)cc1 | inactive | inactive | inactive | inactive | inactive | inactive | inactive | inactive | inactive | inactive | inactive | inactive | 30.9 µM (active) and inactive |  | inactive |  | inactive | inactive |
